The source of these data is ChEMBL document CHEMBL4513216, “Probing the Open Global Health Chemical Diversity Library for Multistage-Active Starting Points for Next-Generation Antimalarials” (ACS Infect Dis, 2020).

Molecules are shown by their SMILES. About 8,600 (12%) of roughly 69,000 compounds showed an effect of 50% or more. The entries come from a sample that favours strong results as a whole.

This assay has as its system Plasmodium berghei. As to the kind of experiment: Screen against P. berghei liver stage (PbLuc), transformed with Luciferase, at 10uM. Format: functional, HepG2. As to conditions: tested at 10 uM.
For the compound `COc1ncc(C(=O)N(Cc2cnn(C)c2)C(C)C)cn1`, the INHIBITION was found to be 22%.

`CCN(CC)[C@@H]1CN(C(=O)c2ccc(C#N)cc2)[C@@H]2CCCO[C@H]12`: the INHIBITION was determined as 73.6%.

As for `CC(CNC(=O)c1ccc(C#N)cc1)N1CCc2ccccc21` (centres undefined), the INHIBITION worked out at 83.2%. With `Cc1cnn(C2CCCN(C(=O)CCCn3ccnc3C)C2)c1` (centres undefined), the INHIBITION was 9.54%.

For `CC(C)OCCCN(Cc1cnn(C)c1)Cc1ccccn1`, the INHIBITION stood at -51.3%. `CCc1cccc(N2CCC(NC(=O)C3CCC3)CC2)c1`: the INHIBITION is recorded as 64.7%. `Cc1cc(C)n(CC2CN(CC(=O)Nc3ccncc3)CCO2)n1` (centres undefined): the INHIBITION came to 44.3%. With `c1coc(CN2C[C@H](OCC3CCOCC3)[C@H]3COC[C@H]32)c1`, the INHIBITION is 21%. The value for `CCN(CC)c1ccc(CNC(=O)c2cccc(C)n2)cn1` was 16.2%. `CN(C)Cc1cc(C2CCCN(S(=O)(=O)c3cccc(Cl)c3)C2)nn1C` (centres undefined): the INHIBITION is on record as -14.2%. On to `CC(C(=O)NCc1ccc(N2CCCC2)nc1)n1cncn1` (centres undefined), for which the INHIBITION is given as 21.6%.

In the case of `Cc1ccc([C@@H]2CN(C(=O)c3ccccc3C)C[C@H]2N(C)C)cc1`, the INHIBITION worked out at 39.5%.

For the compound `COCC(=O)N1CCOC(c2ccc(N(C)C)cn2)C1` (centres undefined), the INHIBITION was determined as 50.1%. `Cc1noc(C)c1CC(=O)N1CCCC(Cc2ccccn2)C1` (centres undefined): the INHIBITION is -0.6%. Consider `Cc1cc(C(=O)N[C@H]2CN(CCO)C[C@@H]2C2CC2)sc1C`, for which the INHIBITION amounted to 44%. The value for `Cc1ccc(NC(=O)[C@H]2C[C@H](C(=O)O)CN(CC3CC3)C2)cn1` was 39.4%. The value for `CCOC(=O)N1CCN(C(=O)c2snnc2-c2ccccc2)CC1` was -7.27%. As to `CCn1ncc2c1CCCC2NCc1ccc(OC)c(F)c1` (centres undefined), the INHIBITION is recorded as 21.5%. Turning to `O=C(Cn1ccc2ccccc21)NCc1cc(N2CCOCC2)ncn1`, the INHIBITION is 12.8%. As for `COc1ccc2c(c1)C1(CCN(Cc3nccs3)CC1)N(C)CC2`, the INHIBITION was 51.3%. For `Cc1oc(-c2cc(F)cc(F)c2)nc1CN1C[C@@H](C)NC[C@@H]1C`, the INHIBITION is -6.61%. Consider `Cc1cc(C(=O)NCc2ccc(F)cc2)c2c(C3CCCN3)noc2n1` (centres undefined), for which the INHIBITION is listed as 31.7%. The value for `CCn1cc(NC(=O)c2cccc(OCC(F)(F)F)n2)cn1` was 51.5%; that for `COCC1CCCN(C(=O)c2ccc(NC(=O)CC(C)C)c(C)c2)C1` (centres undefined) was 4.97%; that for `CNc1snc(C)c1C(=O)N1CCCC(n2nc(C)cc2C)C1` (centres undefined) was 32.8%.

Turning to `CCN1CCCC(O)(CN(C)Cc2ccccc2F)C1` (centres undefined), the INHIBITION stood at 8.46%.

Take `CCN1CCN(C2CCN(C(C(N)=O)c3ccc(F)cc3)CC2)C1=O` (centres undefined): the INHIBITION came out at 16.6%. `O=S1(=O)CCC(S(=O)(=O)c2cccc(S(=O)(=O)N3CCOCC3)c2)C1` (centres undefined): the INHIBITION is given as 58.9%. The value for `CN1CCN(C(CNC(=O)c2ccc(Cl)cc2F)c2cccs2)CC1` (centres undefined) was 66.7%. As to `O=C(Cc1cccc(F)c1)NCCNc1ncccn1`, the INHIBITION is 37.4%. Consider `O=C(NCc1ccc(CO)cc1)C1CCOc2ccccc2C1` (centres undefined), for which the INHIBITION is given as 5.91%. Turning to `CN1CCCN(c2nc(C3CCCC3)nc3c2cnn3C)CC1`, the INHIBITION is given as 26.4%. In the case of `Cc1ccc(OCCN(C)Cc2ccc(S(=O)(=O)N(C)C)o2)cc1`, the INHIBITION is listed as 47.7%. The value for `CC(=O)c1ccccc1-c1nc(CC2CCN(C)CC2)no1` was 24.7%; that for `CC(=O)N(C)C1CCN(c2ncc3c(n2)CCN3c2ccccc2)C1` (centres undefined) was 9.4%.

For the compound `Cc1ccc(C(C)C(=O)N2CCCN(Cc3cscn3)CC2)cc1` (centres undefined), the INHIBITION is listed as 15.2%. `Cn1ncc2c1C(COCC1CC1)N(Cc1ccoc1)CC2` (centres undefined): the INHIBITION came to -29.3%. As to `CC(C)(C)c1ccc(C2(C(=O)NCCCS(C)(=O)=O)CC2)cc1`, the INHIBITION is 43.5%. Consider `CCO[C@@H]1CC[C@H]2[C@H]1OCCN2CC1CCC1`, for which the INHIBITION stood at 54.7%. On to `Cc1ccc(S(=O)(=O)N2C[C@H]3C[C@H](NC(=O)c4cc[nH]n4)[C@H]3C2)cc1`, for which the INHIBITION was determined as 64.1%. `COc1cccc(CSc2nnc(C)n2CC(N)=O)c1`: the INHIBITION was -15.1%. Take `O=C(NCc1ccnc(C2CCCOC2)n1)c1cccs1` (centres undefined): the INHIBITION was found to be 33.5%. The value for `Cc1cnc(N)c(C(=O)C2CCN(C(=O)C3CCC3)CC2)c1` was 13.5%. For the compound `COCC1CC2(CCN(Cc3nccs3)CC2)CN1Cc1ccccn1` (centres undefined), the INHIBITION came out at 71.1%. Regarding `COCCN1CCC2(CC1)CC(NC(=O)CN(C)C)c1ccccc1O2` (centres undefined), the INHIBITION is recorded as 54.3%.

As for `O=C(NCCc1ccccc1)NCC(O)c1cccc(F)c1` (centres undefined), the INHIBITION is on record as -27%. Regarding `CCCC(=O)N1CCCC1(C)c1nc(C)no1` (centres undefined), the INHIBITION is given as -3.97%. In the case of `CNc1cc(CNC(=O)c2cccnc2)nc(-c2ccncc2)n1`, the INHIBITION is on record as 27.8%. For the compound `O=C(c1cc2ccccc2[nH]1)N1CCC(Nc2cccnn2)CC1`, the INHIBITION is given as 31.2%.

For the compound `Cc1nc(O)cc(CN2C[C@H](NC(=O)C3CCC3)[C@@H](C3CC3)C2)n1`, the INHIBITION was found to be 18.9%.

`O=C(NC1(c2nnn(CCO)n2)CCCC1)c1ccccc1`: the INHIBITION was -16.2%. As to `O=C1NCC(C(=O)Nc2ncc(Cc3cccc(F)c3)s2)N1` (centres undefined), the INHIBITION turned out to be 12.7%. Regarding `Cc1cccc(C(=O)N2CC[C@@H]3CN(c4ncccn4)CCO[C@@H]3C2)c1`, the INHIBITION is recorded as 4.27%. Regarding `CSc1ncccc1C(=O)NCCC(O)c1cccs1` (centres undefined), the INHIBITION was 26%.
